This is an account of results in PubChem BioAssay (Tox21).

The nature of experiment [1]: qHTS assay for small molecule agonists of the p53 signaling pathway (AID 651631; calls by dose curve; note: nearly all actives have a fitted effect of over 15% in size). Put shortly: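 Beta-lactamase reporter activity under p53 response elements was quantified in HCT-116 cells by FRET fluorescence, following 16 h incubation with test compounds at 37 °C and 2 h substrate development at room temperature.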
(In general: Quantitative high-throughput screening tests each substance at several concentrations.)

The nature of experiment [2]: qHTS assay for small molecules that induce genotoxicity in human embryonic kidney cells expressing luciferase-tagged ATAD5 (AID 651632). Note: nearly all actives have a fitted effect of over 15% in size. Note: potency is the fitted concentration of half-maximal effect. The procedure, abridged: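 Luminescence read-out: after 16 hr compound exposure at 37C, ATAD5-luciferase HEK293T cells received Amplite, 30 min RT, then CCD imaging. A rise in signal marks genotoxic stress.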
Experiment [3] can be described thus: qHTS assay for small molecules that induce genotoxicity in human embryonic kidney cells expressing luciferase-tagged ATAD5 - cell viability (AID 651634; calls by dose curve; note: nearly all actives have a fitted effect of over 25% in size). Put shortly: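 HEK293T ATAD5-luc cells, 2,000/well; compound 15.5 hr, 37C/5% CO2; CellTiter-Fluor 30 min, 37C; fluorescence read.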
The nature of experiment [4]: qHTS assay for small molecule disruptors of the mitochondrial membrane potential - cell viability (AID 720634; calls by dose curve;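 note: human HepG2 liver cancer cells; series mostly up to about 83 µM; nearly all actives have a fitted effect of over 20% in size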). Put shortly: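 Luminescence from CellTiter-Glo (ATP content) gave viability in HepG2 cells, read in the same wells as the MMP dye assay after 1 hr compound exposure at 37 C.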
Experiment [5] is described as follows: qHTS assay for small molecule disruptors of the mitochondrial membrane potential (AID 720635). Note: potency is the fitted concentration of half-maximal effect. Put shortly:
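HepG2 cells exposed to compound 1 hr at 37C, then Mito-MPS dye 30 min. Ratio read of aggregate (540/590 nm) versus monomer (490/535 nm) fluorescence.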

A short description of experiment [6]: qHTS assay to test for compound auto fluorescence at 590 nm (red) in HepG2 cells (AID 720674). The procedure, abridged: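 Seeding: 2,000 HepG2 cells/well, MEM/10% FBS, overnight 37 C. Dosing: compound vs DMSO. Incubation: 1 hr, 37 C, 5% CO2. Read: fluorescence 540 ex/590 em, Rose Bengal sodium as red reference.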
Experiment [7] is described as follows: qHTS assay to test for compound auto fluorescence at 535 nm (green) in HepG2 cells (AID 720675).
Experiment [8] in a line: qHTS assay to test for compound auto fluorescence at 460 nm (blue) in HEK293 cells (AID 720678). Put shortly:
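Intrinsic compound fluorescence is recorded in live HEK293 cultures after overnight incubation at 37C, 5% CO2, using excitation 405 nm and emission 460 nm. Values are referenced to triamterene.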

Experiment [9] is described as follows: qHTS assay to test for compound auto fluorescence at 590 nm (red) in HEK293 cells (AID 720679). Put shortly:
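Red autofluorescence, HEK293 cells: 2,000 cells/well; attach 4-5 hr 37C; add 23 nL cpd or DMSO; incubate o/n 37C 5% CO2; read Ex540/Em590; Rose Bengal sodium reference.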

Experiment [10] in a line: qHTS assay to test for compound auto fluorescence at 535 nm (green) in HEK293 cells (AID 720680).
Experiment [11] in a line: qHTS assay to test for compound auto fluorescence at 460 nm (blue) in HEK293 cell free culture (AID 720681). Put shortly: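 Compounds were added to cell-free DMEM with 10% FBS and fluorescence read directly. The blue channel used 405 nm excitation and 460 nm emission, with triamterene as the reference fluorophore.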
Experiment [12] can be described thus: qHTS assay to test for compound auto fluorescence at 535 nm (green) in HEK293 cell free culture (AID 720682). Put shortly: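 Each library compound, or DMSO control, is added by pintool to medium alone, comprising DMEM and 10% FBS. Emission at 535 nm following 485 nm excitation is quantified against fluorescein.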
Experiment [13] in a line: qHTS assay to test for compound auto fluorescence at 590 nm (red) in HEK293 cell free culture (AID 720683). The procedure, abridged:
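Cell-free wells of DMEM with 10% FBS received compound, and intrinsic fluorescence was read at excitation/emission 540/590 nm. Values expressed as equivalence to Rose Bengal sodium.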

Experiment [14] can be described thus: qHTS assay to test for compound auto fluorescence at 590 nm (red) in HepG2 cell free culture (AID 720684). The procedure, abridged: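 Auto fluorescence equivalency versus Rose Bengal sodium, red channel Ex/Em 540/590 nm; compounds in cell-free MEM/10% FBS; DMSO vehicle control.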
Experiment [15] in a line: qHTS assay to test for compound auto fluorescence at 460 nm (blue) in HepG2 cell free culture (AID 720685). Put shortly:
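Cell-free plates of MEM plus 10% FBS received 23 nL compound or DMSO vehicle; blue-channel (405/460 nm) intensity scored against triamterene as reference fluorophore.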

The nature of experiment [16]: qHTS assay to test for compound auto fluorescence at 535 nm (green) in HepG2 cell free culture (AID 720686).
A short description of experiment [17]: qHTS assay to test for compound auto fluorescence at 460 nm (blue) in HepG2 cells (AID 720687). Put shortly:
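HepG2 cells in MEM with 10% FBS, attached overnight at 37 C, were exposed to compound or DMSO for 1 hr at 37 C, 5% CO2. Blue fluorescence was read at 405/460 nm, with triamterene as reference fluorophore.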

In experiment [18] the target is Glucocorticoid receptor (Homo sapiens) (UniProt P04150). Description: qHTS assay to identify small molecule agonists of the glucocorticoid receptor (GR) signaling pathway (AID 720691; active = well fitted activation curve with a large enough effect in the signal ratio in the repeat runs, not every such curve was filed as active; the % refers to the signal ratio). Put shortly:
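HeLa GR-bla reporter line; cells pre-incubated 4 h, compound in DMSO 18 h at 37 C; LiveBLAzer B/G FRET substrate 2 h RT; fluorescence intensity read-out.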

A short description of experiment [19]: qHTS assay for small molecule agonists of the p53 signaling pathway - cell viability (AID 651633; calls by dose curve;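 note: p53RE-bla HCT reporter cells with a stable beta-lactamase p53 reporter; series mostly up to about 83 µM; nearly all actives have a fitted effect of over 30% in size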). Put shortly: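 p53RE-bla cells were treated with compound for 16 hours at 37 C. Cytotoxicity was then measured as CellTiter-Glo luminescence after 30 min at room temperature.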
Experiment [20] deals with Glucocorticoid receptor (Homo sapiens) (UniProt P04150). Briefly: qHTS assay to identify small molecule antagonists of the glucocorticoid receptor (GR) signaling pathway (AID 720692; active = well fitted inhibition curve with a large enough effect in the signal ratio in the repeat runs, not every such curve was filed as active; the % refers to the signal ratio). Put shortly: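 Read-out: beta-lactamase FRET substrate fluorescence, 2 h at room temperature, in HeLa cells stably carrying a GRE-driven bla reporter. Compounds were co-incubated with 5 nM dexamethasone agonist (final) for 18 h at 37 C.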
Sequence of Glucocorticoid receptor (Homo sapiens) (P04150 whole entry, looked up): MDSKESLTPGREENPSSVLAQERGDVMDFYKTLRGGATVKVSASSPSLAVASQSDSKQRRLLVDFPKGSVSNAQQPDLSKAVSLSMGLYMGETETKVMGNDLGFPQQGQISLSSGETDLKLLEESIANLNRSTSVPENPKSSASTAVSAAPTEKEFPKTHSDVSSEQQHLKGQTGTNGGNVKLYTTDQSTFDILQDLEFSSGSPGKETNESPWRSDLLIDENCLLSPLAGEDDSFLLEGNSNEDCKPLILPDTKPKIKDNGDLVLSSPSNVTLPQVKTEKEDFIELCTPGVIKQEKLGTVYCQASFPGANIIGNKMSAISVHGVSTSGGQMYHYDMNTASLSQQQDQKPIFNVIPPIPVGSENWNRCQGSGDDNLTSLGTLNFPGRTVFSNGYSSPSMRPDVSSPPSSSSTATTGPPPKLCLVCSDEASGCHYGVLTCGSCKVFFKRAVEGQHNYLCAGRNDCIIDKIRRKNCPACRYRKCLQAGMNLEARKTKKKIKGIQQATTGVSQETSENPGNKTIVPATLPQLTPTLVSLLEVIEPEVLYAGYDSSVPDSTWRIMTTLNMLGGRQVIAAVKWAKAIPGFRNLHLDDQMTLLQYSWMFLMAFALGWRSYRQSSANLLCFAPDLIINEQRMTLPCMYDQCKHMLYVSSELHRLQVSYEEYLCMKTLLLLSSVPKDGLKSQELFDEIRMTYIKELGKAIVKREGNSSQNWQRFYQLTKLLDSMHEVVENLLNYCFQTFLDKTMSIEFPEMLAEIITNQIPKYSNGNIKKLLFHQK

Each structure is given as a SMILES string. A number with no mark means an inactive call. Inconclusive results are not listed. Activity calls are given as the source filed them. Unless noted, calls come from the whole dose curve; as a rule, active = well fitted curve in the direction sought with a large enough effect in the repeat runs; inconclusive = weak or mixed curves; inactive = no such curve, though single readings can be large; an effect the other way counts as inactive or inconclusive.

Take `NC(=O)c1ncn([C@@H]2O[C@H](CO)[C@@H](O)[C@H]2O)c1N`: the Potency result in [1], in experiment [2], in experiment [3], in [4], in experiment [5] and in [8] was “inactive” each time. In addition, the Potency entry in [11], in experiment [15] and in experiment [17] was “inactive” each time. Besides, the result in experiment [6], in experiment [7], in experiment [9], in experiment [10], in experiment [12] and in [13] was inactive. The result in experiment [14] and in [16] was inactive.
As for `COc1ccc(N=[N+]([O-])c2ccc(OC)cc2)cc1`, the Potency result in experiment [1], in [3], in [8], in [11], in experiment [15] and in experiment [17] was “inactive” throughout. The Potency entry in experiment [18] was “inactive”. Further, the Potency in [2] is 0.136 µM (active); in experiment [5], 27 µM (active). Besides, the compound was classed as inactive in experiment [6], in experiment [7], in [9], in experiment [10], in [12] and in experiment [13]. The call in [14] and in [16] was inactive.
In the case of `CCCCN(CCO)CCO`, the Potency entry in [1], in [2], in [19], in experiment [3], in [4] and in [8] was “inactive” throughout. Moreover, the Potency result in experiment [11], in [15], in [17], in experiment [18] and in experiment [20] was “inactive” each time. Further, the outcome in [6], in experiment [7], in experiment [9], in [10], in [12] and in experiment [13] was inactive. Besides, the compound was called inactive in experiment [14] and in experiment [16].
Regarding `C=C(C)[C@H]1CC=C(C)CC1`, the Potency result in experiment [1], in [2], in experiment [3], in experiment [8], in experiment [11] and in [15] was “inactive” throughout. Further, the Potency result in [17] was “inactive”. The outcome in [6], in [7], in experiment [9], in [10], in experiment [12] and in [13] was inactive. For the same compound, the call in experiment [14] and in experiment [16] was inactive.
In the case of `CC(C)N1C(=O)c2ccccc2C1=O`, the Potency result in [2], in experiment [19], in experiment [3], in experiment [4], in experiment [5] and in experiment [8] was “inactive” in each case. In addition, the Potency result in experiment [11], in experiment [15] and in experiment [17] was “inactive” in each case. Moreover, the call in experiment [6], in [7], in experiment [9], in experiment [10], in experiment [12] and in experiment [13] was inactive. The compound was classed as inactive in experiment [14] and in experiment [16].
In the case of `CC(C=O)Cc1ccc(C(C)C)cc1` (centres undefined), the Potency result in [1], in experiment [2], in experiment [3], in [4], in [8] and in [11] was “inactive” in each case. The Potency result in [15], in experiment [17], in experiment [18] and in [20] was “inactive” throughout. The compound was called inactive in [6], in experiment [7], in experiment [9], in experiment [10], in experiment [12] and in experiment [13]. Besides, the compound was called inactive in experiment [14] and in [16].
On to `C1COCCO1`, for which the Potency result in [1], in experiment [2], in experiment [19], in experiment [3], in [8] and in experiment [11] was “inactive” in each case. Besides, the Potency result in experiment [15] and in [17] was “inactive” in each case. In addition, the result in [6], in experiment [7], in experiment [9], in experiment [10], in experiment [12] and in [13] was inactive. In addition, the compound was called inactive in experiment [14] and in [16].
As to `Cc1ccc(Nc2ccc(O)c3c2C(=O)c2ccccc2C3=O)cc1`, the Potency result in experiment [1], in experiment [2], in experiment [3], in [8], in experiment [11] and in [15] was “inactive” each time. Moreover, in experiment [17], the Potency result is “inactive”. Besides, the call in [6], in [7], in experiment [9], in experiment [10], in [12] and in experiment [13] was inactive. Moreover, the outcome in experiment [14] and in experiment [16] was inactive.
